FUS suppressor = rescues growth of FUS-expressing yeast; AID 1347120; S. cerevisiae FUS-expressing, growth rescue, OD600, 24 h; 390,000 tested, 0.24% active; Potency, µM (top dose mostly 76.6 µM), hits mostly activators;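 note: potency is the fitted concentration of half-maximal effect; plate controls were DMSO vehicle for no effect and reference control for full effect; nearly all actives have a fitted effect of over 55% in size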
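Yeast FUS proteinopathy model; galactose-induced FUS (2%), starting OD 0.005. Cpds in dilution series, 24hr, 30C, 99% humidity. Abs 600 nm growth. Pos ctrl CP55940 (top 92uM final); neg ctrl DMSO.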
Giardia kill = kills Giardia lamblia | Giardia lamblia trophozoite viability | activity change, % at 7.66 µM, hits read low | 340,000 tested, 0.15% active | AID 540267; in the data active = activity change below about -80%; inconclusive = between about -30% and that limit;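 note: parasites exposed to compound for two days anaerobically before the ATP read; % is set by controls: 0 for no effect and ±100 for the full control effect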
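Each well holds 100 Giardia trophozoites and compound. After two days (48 hrs) at 37 deg C in anaerobic conditions, ATP is quantified by luminescence.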
ELG1 repair inh = ELG1-dependent DNA repair inhibition | 330,000 tested, 2.3% active | Potency, µM (series often up to 46.1 µM), for the others: at the top dose activity change, negative = inhibition, most hits filed as inhibitors | HEK293T ELG1-luciferase reporter, luminescence, 16 h; DNA damage induced by 5-fluorouridine | AID 504467; note: potency is the fitted concentration of half-maximal effect; % is set by controls: 0 for no effect and ±100 for the full control effect; nearly all actives have a fitted effect of over 55% in size
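Step one: seed 2,000 cells per well. Step two: pin-transfer compound or DMSO alongside 5-fluorouridine. Step three: incubate 16 hr, 37 °C, 5% CO2. Step four: add ONE-Glo, wait 30 min, read luminescence.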
TRPV1 ag = activates the human vanilloid receptor TRPV1. Q8NER1. TRPV1-expressing cells, Fluo-8 calcium influx, agonist mode. activation, % at 8.33 µM. 320,000 tested, 0.19% active; in the data active = activation above about 80%; inconclusive = between about 30% and that limit; note: 0% is about no effect
Target sequence (Q8NER1 whole entry, looked up): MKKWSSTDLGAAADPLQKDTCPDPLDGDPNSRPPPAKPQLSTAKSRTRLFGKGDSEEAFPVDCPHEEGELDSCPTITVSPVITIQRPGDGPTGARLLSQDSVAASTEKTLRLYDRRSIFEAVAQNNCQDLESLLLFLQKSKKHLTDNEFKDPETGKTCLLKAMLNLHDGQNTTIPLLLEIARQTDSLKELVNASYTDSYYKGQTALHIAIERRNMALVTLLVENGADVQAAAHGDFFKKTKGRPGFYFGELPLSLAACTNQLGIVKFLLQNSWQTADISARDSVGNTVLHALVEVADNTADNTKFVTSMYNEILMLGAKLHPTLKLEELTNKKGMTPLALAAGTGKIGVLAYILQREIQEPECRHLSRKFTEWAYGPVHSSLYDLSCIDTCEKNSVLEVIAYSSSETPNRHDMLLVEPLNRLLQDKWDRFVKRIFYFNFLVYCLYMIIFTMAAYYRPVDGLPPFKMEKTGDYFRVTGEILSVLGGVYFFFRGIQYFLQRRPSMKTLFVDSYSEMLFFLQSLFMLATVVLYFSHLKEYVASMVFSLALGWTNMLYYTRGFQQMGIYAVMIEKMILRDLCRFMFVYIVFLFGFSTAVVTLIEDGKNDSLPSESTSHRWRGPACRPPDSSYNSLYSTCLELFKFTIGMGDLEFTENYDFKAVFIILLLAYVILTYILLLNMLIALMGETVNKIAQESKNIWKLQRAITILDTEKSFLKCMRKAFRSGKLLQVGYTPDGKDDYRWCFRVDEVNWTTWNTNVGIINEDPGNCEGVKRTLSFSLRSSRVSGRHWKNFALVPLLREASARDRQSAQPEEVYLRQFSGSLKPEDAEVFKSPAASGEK
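Fluo-8 calcium influx in TRPV1-expressing cells, kinetic read (ex 480/em 520 nm). Compound added and read 3 min for agonist activity, followed by capsaicin at EC20 final and 2 min further read for enhancement.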
TRPV1 potentiator = human TRPV1 potentiation | Q8NER1 | TRPV1-expressing cells, Fluo-8 calcium influx, capsaicin EC20 potentiation | potentiation, % at 8.33 µM | 320,000 tested, 0.02% active | AID 540277; in the data active = potentiation above about 80%; inconclusive = between about 30% and that limit; note: 0% is about no effect
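Fluo-8 calcium influx in TRPV1-expressing cells, kinetic read (ex 480/em 520 nm). Compound added and read 3 min for agonist activity, followed by capsaicin at EC20 final and 2 min further read for enhancement.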
Starred values were filed as active, the others as inactive; i = inactive; ? = inconclusive; / = no result shown. Most compounds without a hit are left out; they make up all but 2.3% or so of the library. Unless noted, calls come from the whole dose curve; as a rule, active = well fitted curve in the direction sought with a large enough effect; inconclusive = small, poorly fitted or top-dose-only effect, or another doubt; inactive = no such curve, though single readings can be large; an effect the other way counts as inactive or inconclusive.

SMILES	FUS suppressor	Giardia kill	ELG1 repair inh	TRPV1 ag	TRPV1 potentiator
N#CCc1ccc(NC(=O)c2ccc(S(=O)(=O)N3CCCC3)cc2)cc1	i	-18	21µM*	?	-9
Cc1ccc(CNc2nnc(C)c3nnn(Cc4ccc(F)cc4)c23)cc1	i	/	/	/	/
COc1ccc(Br)cc1/C=C/C(=O)c1ccc(NC(C)=O)cc1	i	0	15µM*	-3	22
Cc1nn(C2CCS(=O)(=O)C2)c(Cl)c1/C=C/C(=O)OCC(=O)Nc1ccccc1OC(F)F (stereo not drawn)	i	1	?	-4	-2
O=C(CCNC(=O)c1ccccc1)Nc1ccc(Cl)c(S(=O)(=O)N2CCCCC2)c1	i	27	16µM*	/	/
CC(C)CCNC(=O)c1cnc2sc(N3CCCCC3)nn2c1=O	i	/	/	/	/
O=C(Nc1ccc(F)c(F)c1)c1cc(S(=O)(=O)NCc2ccc3c(c2)OCO3)ccc1F	i	/	/	/	/
C#CCn1c(C2CC(=O)N(c3ccc(OC)cc3)C2)nc2ccccc21 (stereo not drawn)	i	/	/	/	/
CCOC(=O)CC(NC(=O)c1cc2cc(OC)ccc2oc1=O)c1ccc(OC)cc1 (stereo not drawn)	i	/	/	/	/
CCOc1ccc(NC(=O)C(=O)NCC(c2cccnc2)N2CCc3ccccc32)cc1 (stereo not drawn)	i	/	/	/	/
CCN(CC(=O)Nc1ccc(NC(C)=O)cc1)C(=O)/C=C/c1cn(-c2ccccc2)nc1-c1ccc(F)cc1	i	13	?	10	-9
CCc1nnc2sc(-c3ccc(NC(=O)c4ccco4)cc3)nn12	i	-26	5%	-3	-3
CC(Oc1cccnc1[N+](=O)[O-])C(=O)Nc1cccc(Cl)c1 (stereo not drawn)	i	-87*	23%	10	-7
CCN(CC)S(=O)(=O)c1ccc(N2CCOCC2)c(NC(=O)C23CC4CC(CC(Cl)(C4)C2)C3)c1	/	1	9.2µM*	?	0
Cc1ccc(Nc2nc(C)nc(N)c2S(=O)(=O)c2ccccc2)cc1	i	/	/	/	/
COc1ccc(CN(C)c2ncnc3sccc23)c(OC)c1OC	i	-10	9.2µM*	-1	5
COc1cccc(C(c2sc3nc(-c4ccco4)nn3c2O)N2CCOCC2)c1 (stereo not drawn)	i	/	/	/	/
Cc1nc(SCC(=O)N2CCOCC2)c2c3c(sc2n1)CCC3	i	-25	21µM*	/	/
COc1ccc(N2CCn3c2nc2c3c(=O)n(CCc3ccccc3)c(=O)n2C)c(OC)c1	/	/	?	-2	11
COCc1cccc(-c2csc(C(C)(O)c3cccc(F)c3)n2)c1 (stereo not drawn)	i	/	/	/	/
Cc1cn2c(=O)cc(COC(=O)c3ccc(NC(=O)c4ccc(F)cc4)cc3)nc2s1	i	/	/	/	/
COCC1CCN(Cc2c(C(=O)N3CCc4ccccc4C3)nc3ccc(Cl)cn23)C1 (stereo not drawn)	7.1µM*	15	-4%	10	-5
COc1ccc(S(=O)(=O)Nc2ccc(O)c3ccccc23)cc1	/	16	9.2µM*	1	-22
C=CCn1c(SCC(C)=O)nnc1-c1cc(-c2ccccc2)sc1N	?	1	26µM*	-1	-1
Cc1c(C(=O)Nc2cccc([N+](=O)[O-])c2)cnn1-c1ccccc1	i	-11	?	103*	-10
SMILES	FUS suppressor	Giardia kill	ELG1 repair inh	TRPV1 ag	TRPV1 potentiator
CCN=C(Nc1ccc2c(c1)OCO2)SC1CC(=O)N(c2ccc(OC)cc2)C1=O (stereo not drawn)	i	-6	16µM*	9	-11
c1ccc(CNc2ncnc3c2ncn3Cc2ccccc2)cc1	/	10	/	/	/
Cc1sc2cc3c(c(C(=O)c4ccccc4)[n+]2c1C)-c1cccc2cccc-3c12	i	15	23µM*	0	2
Cn1ncc2c(Nc3ccc(Br)cc3)nc(Nc3ccc(Br)cc3)nc21	i	12	23µM*	18	-3
COc1ccc(S(=O)(=O)N2CCCCC2)cc1NC(=O)C1COc2ccccc2O1 (stereo not drawn)	?	3	18µM*	2	-3
COc1ccc(C(=O)Nc2ccccc2C(=O)NCc2ccco2)cc1OC	i	12	15µM*	19	2
COCCNC(=O)c1cc(Sc2ccc(F)cc2F)nc2ccccc12	i	/	/	/	/
Cc1cccc(NC(=O)CCS(=O)(=O)c2cc(Br)cc3c2N(C(=O)C2CC2)CC3)c1	i	/	/	/	/
COc1ccccc1CN(C)C(=O)c1cc(-c2cc(OC)c(OC)c(OC)c2)nc2ccccc12	i	35	5.8µM*	20	-7
O=C1N[C@H](Cc2ccccc2)COC(=O)[C@H](Cc2ccc(F)cc2)CC/C=C/C[C@H]1CC(=O)N(CCO)Cc1ccccc1	?	5	?	/	/
CCN1C(=O)[C@H]2[C@@H](c3ccc(-c4ccc(Cl)c(Cl)c4)cc3)N[C@@](C)(C(=O)OC)[C@H]2C1=O	32µM*	-25	?	-5	-31
CN1CCN(CCCNC(=O)c2cc3c(-c4ccc(Cl)cc4)nn(C)c3s2)CC1	i	8	?	2	11
OC1CCN(c2cc(-c3ccccc3)nc3cc(-c4ccc(F)cc4)nn23)CC1	i	-3	13µM*	4	3
CCOc1cc(S(=O)(=O)N2CC=C(c3ccc(F)cc3)CC2)c(OCC)cc1-n1cnnn1	i	-10	5.8µM*	4	4
CCN(CC)CCN(Cc1cc2cc3c(cc2[nH]c1=O)OCCO3)C(=O)NC1CCCCC1	i	3	?	3	-5
COc1cccc(CNC(=O)c2cccc(S(=O)(=O)N3CCN(c4ccc(F)cc4)CC3)c2)c1	i	0	?	3	14
O=C(Nc1ccccc1)c1cc(-c2ccccc2Cl)no1	i	-1	?	85*	-6
COCC(=O)n1nc(NCc2ccc(OC)cc2)nc1NCc1ccc(OC)cc1	i	-18	3%	5	3
N#Cc1c2ccc(O)cc2n2ccccc12	i	-6	4.1µM*	5	-2
CC1CCN(C2=NC(=O)/C(=C/c3cccc(O)c3)S2)CC1	i	-14	?	?	-26
CCCOc1ccc(/C=C/C(=O)N2CCOCC2)cc1	?	1	?	89*	-8
O=S(=O)(Nc1cccc2ccccc12)c1ccc2ccccc2c1	/	-19	/	16	13
O=C(Nc1ccc(Cl)c(Cl)c1)Nc1cc(C(=O)NC2CC2)ccc1Cl	/	/	26µM*	0	2
CCN(CC)c1ccc(/C=N/NC(=O)Nc2ccccc2)cc1	i	0	?	4	-8
O=C(O)c1ccc(/C=N/NC(=O)c2cc(-c3cccs3)nc3ccccc23)cc1	i	-8	13%	21	13

Compound activity deposited in PubChem by National Center for Advancing Translational Sciences (NCATS).
